Data as given in PubChem BioAssay (NCI).
About 83,000 compounds went through this panel and 20% of them were active in at least one assay; those are over-represented in the sample as a whole.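 In brief: 96-well plates, 48 h treatment, single concentration, percent growth endpoint.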 Activity calls are given as the source filed them. The calls were made as follows: active = growth percent below 10; inactive = the rest.

What was measured:
Test in all cases: NCI-60 one-dose screen, 48 h (100 = growth as untreated, 0 = no growth, -100 = all killed)
Conditions in all cases: 10 µM unless noted
[1] = tested on: NCI-H23 lung
[2] = tested on: NCI-H226 lung
[3] = tested on: NCI-H322M lung
[4] = tested on: HOP-62 NSCLC
[5] = tested on: NCI-H460 lung
[6] = tested on: HOP-92 NSCLC
[7] = tested on: NCI-H522 lung
[8] = tested on: A549/ATCC NSCLC
[9] = tested on: 786-0 renal
[10] = tested on: COLO 205 colon

Measured: growth

O=C1c2ccccc2-c2c1c1c(=O)[nH]c3ccccc3c1n2Cc1ccccc1
inactive: [1] 63.1% | [2] 29.5% | [3] 58.4% | [4] 75.8% | [5] 58.9% | [6] 56.4% | [7] 35% | [8] 44.9% | [9] 39.7% | [10] 73.8%

Cc1ccc(Nc2cc(N)nc(N)n2)cc1Cl
inactive: [1] 87.6% | [2] 93.3% | [3] 99.8% | [4] 87.3% | [5] 103% | [6] 83.9% | [7] 87% | [8] 83.1% | [9] 87.9% | [10] 107%

CC(=O)N1N=C(c2ccc(Nc3nc(Nc4ccccc4)nc(Nc4ccccc4)n3)cc2)CC1c1ccccc1 (stereo not given)
inactive: [1] 94% | [2] 86% | [3] 84.9% | [4] 77.6% | [5] 86.7% | [6] 61.5% | [7] 89.3% | [8] 79.3% | [9] 86.8% | [10] 68.5%

COc1ccc(NC2=C(I)C(=O)c3ncccc3C2=O)cc1
inactive: [2] 82.2% | [3] 17.4% | [6] 75.3% | [9] 11.3%
active: [1] -43.7% | [4] -62% | [5] -57.2% | [7] -69.4% | [8] 0.0675% | [10] -53.7%

COc1ccccc1NC(=O)N=Nc1c(O)[nH]c2ccccc12
inactive: [1] 89.8% | [2] 86.5% | [3] 81.2% | [4] 98.8% | [5] 104% | [6] 80.3% | [7] 83.2% | [8] 95.7% | [9] 90.4% | [10] 85.2%

NC(=O)c1cc(I)ccc1NC(=O)/C=C/c1ccccc1
active: [1] 9.27% | [4] -35.5% | [5] 1.75% | [6] 0.535% | [7] -18.7%
inactive: [2] 56.8% | [3] 33.8% | [8] 33.7% | [9] 26% | [10] 15.3%

Fc1ccc(CNc2c3ccccc3nc3ccccc23)c(F)c1
inactive: [1] 42.8% | [2] 54.8% | [3] 49.2% | [4] 57.2% | [5] 20% | [7] 42.3% | [8] 40.1% | [9] 47.6% | [10] 26.8%
active: [6] -2.61%

CCSc1oc(-c2ccccc2)nc1[P+](c1ccccc1)(c1ccccc1)c1ccccc1
active: [1] -11.8% | [2] -2.47% | [3] -6.18% | [4] 0.275% | [5] 0.695% | [6] -27.9% | [7] -20.3% | [8] 9.29% | [10] -45.5%
inactive: [9] 13.4%

Cn1ccnc1C(=O)/C=C/c1ccc(CC(=O)Nc2cc(C(F)(F)F)cc(C(F)(F)F)c2)cc1
inactive: [1] 85.4% | [2] 91.4% | [3] 73.2% | [4] 85.9% | [5] 55.3% | [6] 87% | [7] 77.4% | [8] 60.1% | [9] 65.6% | [10] 98.3%

Nc1[nH]n2cc(-c3ccccc3)nc2c1N=Nc1ccc(S(N)(=O)=O)cc1
inactive: [1] 45.7% | [2] 52.7% | [3] 36.6% | [4] 42.5% | [5] 20.1% | [6] 25.7% | [7] 30.5% | [8] 32.8% | [9] 28.4% | [10] 45.1%

CCOC(=O)C/C(=N\Nc1cc(=O)[nH]c2ccc(Br)cc12)C(=O)OCC
inactive: [1] 91.2% | [2] 86.9% | [3] 92.9% | [4] 95.9% | [5] 101% | [6] 76.2% | [7] 95.2% | [8] 106% | [9] 106% | [10] 107%

Cc1ccccc1/C=C/C(=O)c1cccc(OCCCOc2cccc(C(=O)/C=C/c3ccccc3C)c2)c1
inactive: [1] 88.5% [3 µM] | [2] 88.9% [3 µM] | [3] 106% [3 µM] | [4] 114% [3 µM] | [5] 99.8% [3 µM] | [6] 85.9% [3 µM] | [7] 80.5% [3 µM] | [8] 86% [3 µM] | [9] 103% [3 µM] | [10] 110% [3 µM]

CCOC(=O)[C@@H]1CSC(CC)=C(C(=O)O)N1
active: [6] -35.1%
inactive: [1] 103% | [2] 98.2% | [3] 92.7% | [4] 89.2% | [5] 110% | [7] 93.6% | [8] 90.7% | [9] 92.2% | [10] 100%

C#COc1cccc(Nc2c(C#N)cnc3ncc(NC(=O)CCl)cc23)c1
inactive: [1] 59.6% [6.25 µM] | [2] 57.2% [6.25 µM] | [3] 53.1% [6.25 µM] | [4] 32.8% [6.25 µM] | [5] 11.8% [6.25 µM] | [6] 54.5% [6.25 µM] | [8] 31.2% [6.25 µM] | [10] 17.5% [6.25 µM]
active: [7] -69.4% [6.25 µM] | [9] -23.4% [6.25 µM]

N#Cc1ccc(O)c(C2=NCC(c3ccccc3)O2)c1 (stereo not given)
inactive: [1] 44.6% | [2] 68% | [3] 55.9% | [4] 29.7% | [5] 19.9% | [6] 60.6% | [8] 32% | [9] 33.2% | [10] 36%
active: [7] -12.8%

N#Cc1nc(-c2ccc(F)cc2)oc1S(=O)(=O)N1CCOCC1
inactive: [1] 70.3% | [2] 81.7% | [3] 102% | [4] 101% | [5] 107% | [6] 94.6% | [8] 107% | [9] 87.6%
active: [7] -33.8% | [10] -36.4%

C=C(C)[C@@H]1CC[C@]2(C(=O)N3CCOCC3)CC[C@]3(C)[C@H](CC[C@@H]4[C@@]5(C)C/C(=C/c6ccncc6)C(=O)C(C)(C)[C@@H]5CC[C@]43C)[C@@H]12
inactive: [1] 61.7% | [2] 42.9% | [3] 86.8% | [4] 80.8% | [5] 49.7% | [6] 39.5% | [7] 50.3% | [8] 42.4% | [9] 76.4% | [10] 51.5%

CC/C=C\C[C@H](O)C/C=C1/C(=O)C=C[C@@H]1C/C=C\CCCC(=O)N(C)C
inactive: [3] 18.3%
active: [1] -27% | [2] -51.3% | [4] -40.2% | [5] -26.3% | [6] -4.76% | [7] -88.2% | [8] -35.6% | [9] -66.2% | [10] -58.6%

COc1ccccc1CNc1c2ccccc2nc2ccccc12
inactive: [1] 30.9% | [2] 39.9% | [3] 48.6% | [4] 44.5% | [5] 10.2% | [6] 18.2% | [7] 62.4% | [8] 34.2% | [9] 39.3% | [10] 12.8%

COc1cc2c(cc1OCCCN1CCN(CCCOc3cc4c(cc3OC)C(=O)N3CC(F)(F)C[C@H]3C=N4)CC1)N=C[C@@H]1CC(F)(F)CN1C2=O
inactive: [1] 54% | [2] 95.5% | [3] 97.9% | [4] 97.4% | [5] 27% | [6] 10.8% | [8] 94.4% | [9] 86.2% | [10] 43.1%
active: [7] -14.3%

COC(=O)c1nc(-c2ccccc2)oc1S(=O)(=O)Cc1ccccc1
inactive: [1] 96.8% | [2] 96.1% | [3] 98.1% | [4] 99.2% | [5] 107% | [6] 87.2% | [7] 38.1% | [8] 96.5% | [9] 71.4%
active: [10] -43%
